Laboratory results from PubChem BioAssay AID2314 (National Center for Advancing Translational Sciences (NCATS), 2010).
Among all 300,000 compounds or so, about 37,000 (12%) were called active. The full list was thinned out, with actives kept by preference. A number with no mark means an inactive call. Cut-off read from the data, not from the text of the source: active = max response mostly above about 13% (no sharp cut-off); inactive = mostly below about 14%.

Assay: Cycloheximide Counterscreen for Small Molecule Inhibitors of Shiga Toxin; note: read at 38.3 µM for the half of the compounds with a filed dose; 0% is about no effect
Conditions: cell reporter, cycloheximide protein synthesis inhibition counterscreen; active compounds read high

Compared with `COc1ccc(NC(=O)CSCc2ccc([N+](=O)[O-])cc2)cc1OC`, `Cc1cccc(OCc2ccc(C(=O)Nc3ccc(F)cc3)cc2)c1` is higher in max response: -3.9% for the first, -3.2% for the second.

Going from `Cc1cccc(N2CCN(C(=O)c3cccc(N4C(=O)C5C6C=CC(C6)C5C4=O)c3)CC2)c1C` (stereo unspecified) to `Cc1ccc(N2CCN(c3ccc([N+](=O)[O-])cn3)CC2)c(C)c1`, the max response rises from -6.3% to -4.64%.

Compared with `Cc1ccc(Nc2nnc(SCC(=O)c3cc4ccccc4o3)s2)cc1C`, `O=C(CSc1nnc(Nc2ccccc2)s1)Nc1cccnc1Cl` is lower in max response: 10.2% for the first, 2.36% for the second.

First: Cc1cc(=O)oc2c3c(cc(OCC(=O)NCc4ccccn4)c12)OC(C)(C)CC3
Second: Cc1cccc(NC(=O)c2nc[nH]c2C(=O)NCC(=O)OCc2ccccc2)c1
The max response of the first is lower: -2.86% for the first, 1.03% for the second.

First: O=C(COc1ccc(S(=O)(=O)Nc2cccc(C(F)(F)F)c2)cc1)N1CCOCC1
Second: COCCCNC(=O)CN1C(=O)CSc2ccc(S(=O)(=O)N3CCOCC3)cc21
The max response of the first is lower: -0.756% for the first, -0.345% for the second.

Going from `CCOC(=O)CSc1ccccn1` to `CCOc1ccc(NC(=O)c2nc(SCC)ncc2Cl)cc1`, the max response falls from -1.11% to -5.84%.

Going from `CN(C)c1nc(N)nc(CSc2nnnn2-c2cccc3ccccc23)n1` to `O=C(CCl)NNc1nc(-c2ccccc2)c2cc(Cl)ccc2n1`, the max response falls from -1% to -5.34%.

Compared with `CCOC(=O)c1cc2c(=O)[nH]c(C(Cl)(Cl)Cl)nc2o1`, `CCSc1ncc(Cl)c(C(=O)Nc2cc(C)ccc2C)n1` is lower in max response: 7.51% for the first, -0.976% for the second.

Going from `O=C(O)c1cccc2c1C(=O)N(C1CCCC1)C2` to `CC1CCC(N2CC(=O)N(Cc3ccc4c(c3)OCO4)C(c3ccc(F)cc3)C2=O)CC1` (stereo unspecified), the max response rises from -2.23% to -2.2%.

First: OC(COc1ccc(CN2CCSCC2)cc1)CN1CCCCC1 (stereo unspecified)
Second: O=C(c1cc(Cl)cc(Cl)c1)N1CCC(=O)N(C(COCc2ccccc2)Cc2ccccc2)CC1 (stereo unspecified)
The max response of the first is higher: 0.684% for the first, -1.19% for the second.

In the case of `COc1cc(OC)nc(NC(=O)CCl)n1`, the max response is reported as -2.63%.

With `CC(C)c1ccc(Nc2nnc(SCC(=O)c3nnc(-c4ccccc4)o3)s2)cc1` the max response was 23.6% (active).
With `CN(C)c1nc(N)nc(CSc2ccccn2)n1` the max response was 21.5% (active).
For `Cc1cccc(CS(=O)(=O)c2ncc(Cl)c(C(=O)Nc3ccc(F)cc3)n2)c1`, the max response was 30.3% (active).
With `Cc1cccc(NC(=O)c2nc(S(=O)(=O)Cc3ccccc3)ncc2Cl)c1` the max response was 29% (active).
In the case of `O=C(CCl)NNc1cccc(Cl)n1`, the max response is reported as 26.1% (active).
